Bioassay records (PubChem)
This is a sample that favours compounds with a hit; in the whole collection about 3% have one here.
PTAP TSG101 blk: qHTS Assay for Iinhibitors of HIV-1 Budding by Blocking the Interaction of PTAP/TSG101; 340,000 tested, under 10 active; Fluorescence polarization, FITC-PTAP peptide / Tsg101 binding; Tumor susceptibility gene 101 protein (Homo sapiens), Q99816; AID 493005, 2010; Potency, µM (highest dose often 115 µM), hits mostly inhibitors; active = well fitted inhibition curve with a large enough effect in the main read-out, with a control signal flat, not every such curve was filed as active; inconclusive = small, poorly fitted or top-dose-only effect, or effect the other way, or a change in a side signal; inactive = no such curve, though single readings can be large or run the other way
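Fluorescence anisotropy tracks displacement of a FITC-tagged PTAP peptide (50 nM) from the Tsg101 binding domain (10 uM), following a 20 min room-temperature incubation at pH 7.5.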
USP1 inh: Inhibitors of USP1/UAF1: Primary Screen; recombinant USP1/UAF1, Ub-Rhodamine cleavage fluorescence; Potency, µM (doses to about 57.1 µM), hits mostly inhibitors; 0.23% of 390,000 active; AID 743255, 2014; also: nearly all actives have a fitted effect of over 60% in size
Target sequence (O94782 whole entry, looked up): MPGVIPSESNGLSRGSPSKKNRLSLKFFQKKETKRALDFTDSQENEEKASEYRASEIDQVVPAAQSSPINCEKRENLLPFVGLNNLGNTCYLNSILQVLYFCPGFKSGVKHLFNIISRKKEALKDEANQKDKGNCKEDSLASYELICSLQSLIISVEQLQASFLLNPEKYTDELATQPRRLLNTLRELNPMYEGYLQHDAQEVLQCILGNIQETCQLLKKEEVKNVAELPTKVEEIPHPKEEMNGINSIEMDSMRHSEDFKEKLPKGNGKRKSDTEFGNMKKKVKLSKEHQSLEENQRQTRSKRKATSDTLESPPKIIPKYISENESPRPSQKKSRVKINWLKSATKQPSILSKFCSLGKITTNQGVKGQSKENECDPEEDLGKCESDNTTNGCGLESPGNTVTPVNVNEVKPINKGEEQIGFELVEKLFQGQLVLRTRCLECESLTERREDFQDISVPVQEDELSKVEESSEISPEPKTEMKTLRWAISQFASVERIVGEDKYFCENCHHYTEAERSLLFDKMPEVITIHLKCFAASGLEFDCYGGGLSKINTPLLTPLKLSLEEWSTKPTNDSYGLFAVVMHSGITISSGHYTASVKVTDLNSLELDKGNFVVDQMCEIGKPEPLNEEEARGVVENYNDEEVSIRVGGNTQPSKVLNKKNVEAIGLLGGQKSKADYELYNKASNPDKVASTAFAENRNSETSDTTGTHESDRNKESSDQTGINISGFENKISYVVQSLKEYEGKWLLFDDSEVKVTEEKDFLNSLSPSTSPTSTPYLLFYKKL
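Step one: compound is pinned into 1nM USP1/UAF1 in HEPES pH 7.8 buffer with TCEP. Step two: 15 min room-temperature incubation. Step three: Ub-Rho (150nM final) starts cleavage, tracked by fluorescence over six one-minute reads.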
VDR inh: Inhibitors of the vitamin D receptor (VDR): qHTS | 0.93% of 400,000 active | Potency, µM, most hits filed as inhibitors | AID 504847, 2011 | Vitamin D3 receptor (Homo sapiens), P11473 | VDR-SRC2-3 peptide fluorescence polarization, 2 h
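After 23 nl compound addition and a short centrifugation, plates sat for 2 hours at ambient temperature; polarization of fluorescence then indicated loss of VDR binding to peptide SRC2-3.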
GCN5L2 inh: qHTS Assay for Inhibitors of GCN5L2; Histone acetyltransferase KAT2A (Homo sapiens), Q92830; GCN5L2 HAT assay, ThioGlo1 CoA-SH fluorescence; Potency, µM (titrated, usually from 58.9 µM), actives largely listed as inhibitors; 0.21% of 390,000 active
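qHTS, 1536-well. 20nM enzyme, pH 7.5 HEPES/EDTA/Tween-20 buffer; 15 min compound preinc., RT. Start: 75uM H3(1-25), 70uM AcCoA, 50uM ThioGlo1. Read Ex340/Em540 at t=0 (autofluorescence flag) and t=20 min.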
PLK1 PBD inh: qHTS for Inhibitors of PLK1-PDB (polo-like kinase 1 - polo-box domain): Primary Screen; Serine/threonine-protein kinase PLK1 (Homo sapiens), P53350; Plk1 PBD binding of FITC phosphopeptide, fluorescence polarization; Potency, µM, usual class: inhibitors; 2.8% of 360,000 active; AID 720504, 2013; also: series mostly up to about 57 µM; nearly all actives have a fitted effect of over 65% in size
Each line names hits and unclear results; the compound was inactive in the other large screens. Unless noted, calls follow the shape of the dose curve; as a rule, active = well fitted curve in the direction sought with a large enough effect; inconclusive = small, poorly fitted or top-dose-only effect, or another doubt; inactive = no such curve, though single readings can be large; an effect the other way counts as inactive or inconclusive.

CCN=C1SC(CC(=O)NC2CCCCC2)C(=O)N1CC (stereo unspecified)	none
COc1cccc2c1nc(C)c1cc(C)oc12	none
CCOc1cccc(C(=O)NC(=S)Nc2ccc(N3CCCC3)cc2)c1	none
CC(NC(=O)COc1ccc([N+](=O)[O-])cc1)c1ccccc1 (stereo unspecified)	PLK1 PBD inh 12µM
COc1ccc2nc(SCC(=O)N3CCN(c4ccc(F)cc4)CC3)c(C#N)cc2c1	PLK1 PBD inh 2.99µM
Cc1ccc(C2CC(=O)Oc3cc(C)c(Cl)cc32)cc1 (stereo unspecified)	none (no result: PTAP TSG101 blk, USP1 inh, PLK1 PBD inh)
O=C(NCCc1ccccc1)c1noc2c1CCc1ccccc1-2	none
Cc1c(C(=O)Nc2cccc(C(F)(F)F)c2)oc2ccc(S(=O)(=O)N(C)C3CCCCC3)cc12	none (no result: PTAP TSG101 blk, PLK1 PBD inh)
COc1ccc(C2CC2/C(=N/O)c2ccccc2)cc1 (stereo unspecified)	VDR inh 20µM, PLK1 PBD inh 13.4µM
O=c1cc(O)c2ccc(O)cc2o1	none
O=C(NCCCN1CCCC1=O)c1ccc2c(=O)n(Cc3ccco3)c(=S)[nH]c2c1	PLK1 PBD inh 4.7µM
O=C(O)Cn1nc(-c2ccccc2)cc1-c1ccccc1	VDR inh inconclusive, PLK1 PBD inh 21µM
COc1ccc(-c2coc3cc(OC(C)=O)ccc3c2=S)cc1	VDR inh inconclusive, PLK1 PBD inh 11.9µM (no result: GCN5L2 inh)
COc1cc(C)c(NC(=O)C2CCN(S(=O)(=O)c3cccs3)CC2)cc1OC	none
Cc1ccc(S(=O)(=O)Nc2cccc(C(=O)NCc3ccccn3)c2)cc1F	none
Cc1cc[n+]2c3c(cccc13)CCC2	VDR inh 50µM, PLK1 PBD inh 13µM
CCc1ccccc1NC1=NCC(=O)N1Cc1ccc2c(c1)OCO2	PLK1 PBD inh 30µM
CCc1oc2ccccc2c1C(=O)c1cc(I)c(O)c(I)c1	VDR inh 32µM, GCN5L2 inh 8.9µM (no result: PTAP TSG101 blk, USP1 inh, PLK1 PBD inh)
Cc1ccc(N(CC(=O)N2CCN(c3ccccc3)CC2)S(=O)(=O)c2c(C)noc2C)cc1	none (no result: PTAP TSG101 blk, PLK1 PBD inh)
CCCOC(=O)c1c(-c2ccc(OC)cc2)oc2ccc(-c3ccc(OC)nc3)cc12	PLK1 PBD inh 38µM
COc1ccc(C(=O)NC(=S)NNC(=O)c2cccc(C)c2)cc1	PLK1 PBD inh inconclusive (no result: GCN5L2 inh)
Cc1ccc(-c2cc(C(=O)NN=C3CCCC3)c3ccccc3n2)cc1	VDR inh inconclusive
COc1ccc(-c2cc(C(=O)Nc3sc4c(c3C#N)CCCC4)c3ccccc3n2)cc1	none
Nc1cccc2c1C(=O)N(C(=O)c1cccc(S(=O)(=O)N3CCCC3)c1)C2=O	PLK1 PBD inh 4.2µM
CCc1ccccc1NC(=O)CSc1nc2c(oc3ccccc32)c(=O)n1C	USP1 inh inconclusive (no result: PTAP TSG101 blk, PLK1 PBD inh)
CCOC(=O)CSc1nnc(NCC(=O)OC)c(=O)[nH]1	VDR inh 40µM, PLK1 PBD inh inconclusive
Cc1ccc(C)c(N2CCN(S(=O)(=O)c3cc(C(=O)Nc4ccccc4C(F)(F)F)ccc3F)CC2)c1	none (no result: PTAP TSG101 blk, PLK1 PBD inh)
CC1(C)C2CCC1(C)C(OC(=O)C[n+]1ccccc1N)C2 (stereo unspecified)	none
O=C(O)/C(=C\c1ccc(-c2ccccc2[N+](=O)[O-])o1)c1ccccc1	PLK1 PBD inh 38µM
CC1CC(C)CN(C(=O)COC(=O)Cc2ccc(Br)cc2)C1 (stereo unspecified)	PLK1 PBD inh 30µM
Cc1cc(C)n(/N=C/c2ccc(O)cc2)c(=O)c1C#N	PLK1 PBD inh 30µM
CC1=C(C)/C(=N\OS(=O)(=O)c2ccc(C)cc2)C=CC1=O	VDR inh 28µM, PLK1 PBD inh inconclusive
O=C(CSc1cn(CC(=O)N2CCCCCC2)c2ccccc12)NCC1CCCO1 (stereo unspecified)	none
CC1CCCN(C(=O)CCS(=O)(=O)c2ccc3c(c2)n(C)c(=O)c(=O)n3C)C1 (stereo unspecified)	none
CCc1nnc(NC(=O)c2cc(-c3ccncc3)nc3ccccc23)s1	none
Fc1ccccc1NC(=S)NCCc1ccccc1	PLK1 PBD inh 3µM
C[C@@H](c1ccccc1)N1C[C@H](COCc2ccccc2)Oc2cc(N3CC[C@H](N(C)C)C3)ccc2S1(=O)=O	none (no result: PTAP TSG101 blk, USP1 inh, VDR inh, GCN5L2 inh)
COc1ccc(N2CCN(C(=O)Cc3ccc(OC)c(OC)c3)CC2)cc1	VDR inh inconclusive, PLK1 PBD inh 24µM
Cc1cc(C)cc(NC(=S)N(Cc2ccc(Cl)cc2)Cc2ccc(C(=O)O)cc2)c1	none
CC(=O)NC(=S)NNC(=O)COc1ccc([N+](=O)[O-])cc1	PLK1 PBD inh 21µM
FC(F)(F)c1cc(-c2ccccc2)nc(N2CCCCCC2)n1	none
CCOC(=O)C1=C(CS(=O)(=O)c2ccc(C)cc2)NC(=O)NC1c1ccc(C(C)C)cc1 (stereo unspecified)	none (no result: PTAP TSG101 blk, PLK1 PBD inh)
Fc1ccc(COc2ccccc2C(=S)N2CCCC2)cc1	VDR inh 50µM, PLK1 PBD inh 4.2µM
O=C(Nc1nc(-c2ccccc2)cs1)c1ccc(Br)o1	VDR inh inconclusive, PLK1 PBD inh 30µM
COc1cc(Cl)ccc1OCc1cc(C(=O)N(C)CCc2cnn(C)c2)no1	none
CC(=O)Nc1ccc(SCCN2CCN(CC(C)C)CCC2=O)cc1	VDR inh 50µM (no result: PTAP TSG101 blk, USP1 inh, GCN5L2 inh, PLK1 PBD inh)
CCCCCCCc1nc2nc(C)c(Br)c(=O)n2[nH]1	PLK1 PBD inh 27µM
CN(C)C(=O)NC1c2ccccc2-c2ccccc21	none
COc1ccc(-c2nc(CN3CCC(C(=O)NCC4CCCO4)CC3)c(C)o2)cc1OC (stereo unspecified)	PLK1 PBD inh 21µM
COc1ccc(CNC(=O)CSc2nc3ccsc3c(=O)n2Cc2ccccc2Cl)cc1	none (no result: PTAP TSG101 blk, PLK1 PBD inh)
CC(C)N(C(=O)[C@H]1C[C@H](CC(=O)NC(C)(C)C)C(=O)N2CCc3c([nH]c4cc(-c5ccco5)ccc34)[C@]12C)C(C)C	USP1 inh inconclusive, VDR inh inconclusive, PLK1 PBD inh 21µM
CCCc1nc2nc(C)c(NS(=O)(=O)c3ccc(C(C)(C)C)cc3)c(=O)n2[nH]1	none
O=C1CCCCN1CC(=O)N1CCCC(Nc2ccc(F)c(F)c2)C1 (stereo unspecified)	VDR inh inconclusive, PLK1 PBD inh 21µM
CC(OC(=O)c1ccc2ccccc2c1)C(=O)N(C)Cc1ccccc1 (stereo unspecified)	none
CC(C)CSc1nc2c(c(=O)[nH]c(=O)n2C)n1CC(O)COc1cccc2ccccc12 (stereo unspecified)	VDR inh inconclusive, PLK1 PBD inh 11µM
COc1ccc(C(C(=O)NC(C)C)N(C(=O)CCC(=O)Nc2nccs2)c2ccccc2F)cc1 (stereo unspecified)	PLK1 PBD inh 13.4µM
O=C(CN(Cc1ccccc1)S(=O)(=O)c1ccc(F)cc1)NCCC1=CCCCC1	USP1 inh inconclusive, GCN5L2 inh 0.794µM
COc1ccc(-c2nc3n(n2)C(c2ccccc2OC)C(C(=O)Nc2cccnc2)=C(C)N3)cc1 (stereo unspecified)	none (no result: PTAP TSG101 blk, PLK1 PBD inh)
CCn1c(C)cs/c1=N\S(=O)(=O)c1ccccc1	none
COCCNC(=O)CCC(=O)NNc1nc2ccccc2c2nc(C)nn12	none
